PMC7862700, “An all-to-all approach to the identification of sequence-specific readers for epigenetic DNA modifications on cytosine”

How the values were obtained:
Assay in all cases: DAPPL (digital affinity profiling via proximity ligation, sequencing); 10 mM Tris-HCl pH 7.5, 50 mM NaCl, 1 mM DTT, 4% glycerol, room temperature, 30 min; GST-TFs on glutathione beads, 16-mer random dsDNA library, 0.1% formaldehyde crosslink after washing; high values mean tight binding
Settings in all cases: protein: recombinant; tags: N-terminal GST; dsDNA, one strand shown
ELK1 = target: T1, ELK1 (Homo sapiens, UniProt P19419 1-428)
T1 sequence: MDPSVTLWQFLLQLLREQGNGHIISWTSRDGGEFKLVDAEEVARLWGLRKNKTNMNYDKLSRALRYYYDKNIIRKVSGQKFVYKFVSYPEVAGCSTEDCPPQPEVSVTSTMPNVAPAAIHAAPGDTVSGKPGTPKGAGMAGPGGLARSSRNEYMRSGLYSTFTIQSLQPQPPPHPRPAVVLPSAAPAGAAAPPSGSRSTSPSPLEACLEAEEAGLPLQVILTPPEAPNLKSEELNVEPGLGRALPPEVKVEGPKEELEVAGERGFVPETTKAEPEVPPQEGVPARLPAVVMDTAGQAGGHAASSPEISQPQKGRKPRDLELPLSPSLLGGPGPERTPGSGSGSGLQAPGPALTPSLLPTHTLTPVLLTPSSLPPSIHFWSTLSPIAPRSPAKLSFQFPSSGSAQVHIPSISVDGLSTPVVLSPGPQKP
Procedure, shortened: (§1)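 GST fusions of human transcription factors were expressed in yeast and captured with glutathione beads. Once given DNA barcodes and pooled alongside a tag-only sample, they were incubated for 30 min at room temperature with 200 nmole of a random double-stranded 16-mer DNA library in Tris/NaCl/DTT/glycerol buffer, then washed, crosslinked (0.1% formaldehyde), proximity-ligated, PCR-amplified and sequenced on an Illumina NextSeq500. The binding signal of each hexamer is its read frequency for a factor divided by its frequency for the tag-only sample.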

GABPA = target: T2, GABPA (Homo sapiens, UniProt Q06546 1-454)
T2 sequence: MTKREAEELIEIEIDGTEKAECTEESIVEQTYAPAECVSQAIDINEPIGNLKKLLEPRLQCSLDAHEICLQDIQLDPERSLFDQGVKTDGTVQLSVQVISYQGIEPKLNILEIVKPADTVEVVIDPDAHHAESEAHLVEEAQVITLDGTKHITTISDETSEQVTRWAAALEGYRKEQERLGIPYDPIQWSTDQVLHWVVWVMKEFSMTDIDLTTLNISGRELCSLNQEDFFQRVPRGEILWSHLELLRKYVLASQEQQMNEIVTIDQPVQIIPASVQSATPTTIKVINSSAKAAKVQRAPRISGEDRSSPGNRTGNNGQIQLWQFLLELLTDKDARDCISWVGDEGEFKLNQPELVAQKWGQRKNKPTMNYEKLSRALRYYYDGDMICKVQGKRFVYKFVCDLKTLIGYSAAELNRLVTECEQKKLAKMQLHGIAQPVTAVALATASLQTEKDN
Procedure, shortened: as §1

ERG = target: T3, ERG (Homo sapiens, UniProt P11308 1-479)
T3 sequence: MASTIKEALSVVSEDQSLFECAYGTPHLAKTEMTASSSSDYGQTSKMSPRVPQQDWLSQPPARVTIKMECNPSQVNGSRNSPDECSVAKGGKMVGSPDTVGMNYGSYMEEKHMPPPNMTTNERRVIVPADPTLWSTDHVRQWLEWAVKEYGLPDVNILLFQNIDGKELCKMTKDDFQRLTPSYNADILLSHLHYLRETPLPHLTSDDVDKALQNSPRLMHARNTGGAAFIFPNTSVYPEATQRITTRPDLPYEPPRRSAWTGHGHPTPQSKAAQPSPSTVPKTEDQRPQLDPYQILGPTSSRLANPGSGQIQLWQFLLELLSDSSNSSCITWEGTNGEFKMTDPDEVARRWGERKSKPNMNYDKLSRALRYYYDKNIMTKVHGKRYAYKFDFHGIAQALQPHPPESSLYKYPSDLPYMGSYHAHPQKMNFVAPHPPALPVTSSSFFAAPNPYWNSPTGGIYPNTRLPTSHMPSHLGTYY
Procedure, shortened: as §1

ELF1 = ELF1 (Homo sapiens, UniProt P32519 1-619)
ELF1, sequence (P32519 whole entry): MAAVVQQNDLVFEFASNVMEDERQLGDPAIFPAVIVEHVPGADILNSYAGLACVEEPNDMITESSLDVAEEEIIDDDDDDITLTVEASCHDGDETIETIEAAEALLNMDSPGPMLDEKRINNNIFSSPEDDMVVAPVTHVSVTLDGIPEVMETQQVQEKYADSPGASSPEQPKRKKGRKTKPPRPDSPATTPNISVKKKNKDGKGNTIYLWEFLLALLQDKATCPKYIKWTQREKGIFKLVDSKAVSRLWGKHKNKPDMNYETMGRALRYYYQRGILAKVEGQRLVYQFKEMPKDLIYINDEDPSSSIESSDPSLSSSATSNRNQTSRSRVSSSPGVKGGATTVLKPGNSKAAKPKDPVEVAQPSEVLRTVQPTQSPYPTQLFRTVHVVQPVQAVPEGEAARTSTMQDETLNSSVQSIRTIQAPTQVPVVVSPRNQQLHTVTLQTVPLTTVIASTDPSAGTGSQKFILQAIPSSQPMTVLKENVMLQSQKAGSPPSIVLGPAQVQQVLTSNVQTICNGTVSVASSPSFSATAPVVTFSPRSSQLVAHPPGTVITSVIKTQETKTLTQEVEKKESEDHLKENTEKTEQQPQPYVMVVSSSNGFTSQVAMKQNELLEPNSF
Procedure, shortened: as §1

EHF = target: T4, EHF (Homo sapiens, UniProt Q9NZC4 1-300)
T4 sequence: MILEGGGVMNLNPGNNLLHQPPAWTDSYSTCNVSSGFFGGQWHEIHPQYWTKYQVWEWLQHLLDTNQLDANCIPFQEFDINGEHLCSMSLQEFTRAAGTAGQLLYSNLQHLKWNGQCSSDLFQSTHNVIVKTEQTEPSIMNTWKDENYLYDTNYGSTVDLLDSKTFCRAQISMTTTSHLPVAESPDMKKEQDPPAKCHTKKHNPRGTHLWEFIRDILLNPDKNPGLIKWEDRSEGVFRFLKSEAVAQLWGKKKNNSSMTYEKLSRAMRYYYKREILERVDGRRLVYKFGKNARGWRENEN
Procedure, shortened: as §1

SPIB = SPIB (Homo sapiens, UniProt Q01892 1-262)
SPIB, sequence (Q01892 whole entry): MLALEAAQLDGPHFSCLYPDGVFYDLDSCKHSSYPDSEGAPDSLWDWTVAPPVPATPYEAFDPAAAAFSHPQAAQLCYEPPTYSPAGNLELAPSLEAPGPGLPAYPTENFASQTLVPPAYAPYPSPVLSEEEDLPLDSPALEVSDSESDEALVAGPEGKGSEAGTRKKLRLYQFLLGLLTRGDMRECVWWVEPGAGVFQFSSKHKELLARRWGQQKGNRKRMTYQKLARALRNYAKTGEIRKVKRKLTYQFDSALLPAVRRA
Procedure, shortened: as §1

FEV = target: T5, FEV (Homo sapiens, UniProt Q99581 1-238)
T5 sequence: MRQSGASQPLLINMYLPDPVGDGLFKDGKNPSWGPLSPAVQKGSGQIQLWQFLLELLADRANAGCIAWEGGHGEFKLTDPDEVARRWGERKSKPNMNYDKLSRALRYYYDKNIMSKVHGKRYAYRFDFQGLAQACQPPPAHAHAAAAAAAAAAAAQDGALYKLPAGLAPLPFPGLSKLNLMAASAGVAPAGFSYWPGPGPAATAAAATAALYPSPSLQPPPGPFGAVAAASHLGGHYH
Procedure, shortened: as §1

ETV5 = ETV5 (Homo sapiens, UniProt P41161 1-510)
ETV5, sequence (P41161 whole entry): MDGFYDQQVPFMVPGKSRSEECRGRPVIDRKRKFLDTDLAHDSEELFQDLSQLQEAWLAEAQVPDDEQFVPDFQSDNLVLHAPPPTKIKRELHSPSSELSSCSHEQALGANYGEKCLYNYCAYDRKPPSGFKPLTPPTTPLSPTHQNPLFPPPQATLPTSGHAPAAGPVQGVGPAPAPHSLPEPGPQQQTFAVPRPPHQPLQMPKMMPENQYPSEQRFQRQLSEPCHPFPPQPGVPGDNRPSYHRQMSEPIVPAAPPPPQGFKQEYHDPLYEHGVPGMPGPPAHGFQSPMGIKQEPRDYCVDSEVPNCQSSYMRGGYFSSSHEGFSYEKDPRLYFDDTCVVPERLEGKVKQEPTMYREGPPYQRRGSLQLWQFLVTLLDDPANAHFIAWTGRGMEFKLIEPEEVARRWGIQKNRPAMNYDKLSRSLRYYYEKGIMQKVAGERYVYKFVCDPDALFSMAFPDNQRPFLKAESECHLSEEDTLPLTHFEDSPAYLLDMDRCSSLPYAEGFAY
Procedure, shortened: as §1

ELF4 = ELF4 (Homo sapiens, UniProt Q99607 1-663)
ELF4, sequence (Q99607 whole entry): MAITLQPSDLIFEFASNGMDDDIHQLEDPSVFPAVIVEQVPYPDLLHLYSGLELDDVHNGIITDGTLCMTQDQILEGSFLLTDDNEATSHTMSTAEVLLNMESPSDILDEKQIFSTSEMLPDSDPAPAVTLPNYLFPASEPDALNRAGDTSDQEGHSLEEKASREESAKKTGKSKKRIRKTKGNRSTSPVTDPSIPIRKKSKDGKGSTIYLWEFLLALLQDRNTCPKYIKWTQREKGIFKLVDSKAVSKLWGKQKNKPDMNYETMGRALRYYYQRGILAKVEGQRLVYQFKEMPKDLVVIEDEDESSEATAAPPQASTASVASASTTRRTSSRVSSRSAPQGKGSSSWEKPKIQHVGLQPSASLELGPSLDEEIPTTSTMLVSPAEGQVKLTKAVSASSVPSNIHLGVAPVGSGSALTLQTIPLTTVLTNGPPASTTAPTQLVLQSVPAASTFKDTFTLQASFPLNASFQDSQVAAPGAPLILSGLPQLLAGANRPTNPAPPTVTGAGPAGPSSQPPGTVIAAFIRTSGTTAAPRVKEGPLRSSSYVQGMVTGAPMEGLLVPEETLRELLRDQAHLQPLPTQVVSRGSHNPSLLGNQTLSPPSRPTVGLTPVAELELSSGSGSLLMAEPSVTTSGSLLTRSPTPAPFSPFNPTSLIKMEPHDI
Procedure, shortened: as §1

ELK4 = target: T6, ELK4 (Homo sapiens, UniProt P28324-2 1-405)
T6 sequence: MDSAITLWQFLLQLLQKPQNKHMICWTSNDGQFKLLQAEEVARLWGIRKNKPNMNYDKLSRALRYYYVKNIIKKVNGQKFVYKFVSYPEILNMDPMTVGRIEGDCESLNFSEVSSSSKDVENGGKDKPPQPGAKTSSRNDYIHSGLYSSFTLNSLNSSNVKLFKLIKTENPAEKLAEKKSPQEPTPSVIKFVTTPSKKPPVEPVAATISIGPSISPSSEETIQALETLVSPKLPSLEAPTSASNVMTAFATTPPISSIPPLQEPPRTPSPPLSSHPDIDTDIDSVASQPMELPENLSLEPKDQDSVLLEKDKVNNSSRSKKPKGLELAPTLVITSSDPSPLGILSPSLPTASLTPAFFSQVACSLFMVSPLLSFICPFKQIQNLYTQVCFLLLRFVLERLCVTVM
Procedure, shortened: as §1

ELF3 = target: T7, ELF3 (Homo sapiens, UniProt P78545 1-371)
T7 sequence: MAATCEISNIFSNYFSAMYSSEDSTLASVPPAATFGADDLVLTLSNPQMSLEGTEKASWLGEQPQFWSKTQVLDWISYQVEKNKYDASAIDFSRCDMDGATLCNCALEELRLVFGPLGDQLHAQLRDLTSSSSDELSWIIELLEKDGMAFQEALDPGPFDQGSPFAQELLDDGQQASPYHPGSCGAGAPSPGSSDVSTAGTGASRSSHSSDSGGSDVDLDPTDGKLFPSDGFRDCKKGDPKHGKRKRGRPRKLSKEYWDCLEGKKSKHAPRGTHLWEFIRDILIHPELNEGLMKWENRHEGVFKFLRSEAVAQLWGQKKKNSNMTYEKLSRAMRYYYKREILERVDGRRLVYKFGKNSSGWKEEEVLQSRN
Procedure, shortened: as §1

ETV1 = ETV1 (Homo sapiens, UniProt P50549 1-477)
ETV1, sequence (P50549 whole entry): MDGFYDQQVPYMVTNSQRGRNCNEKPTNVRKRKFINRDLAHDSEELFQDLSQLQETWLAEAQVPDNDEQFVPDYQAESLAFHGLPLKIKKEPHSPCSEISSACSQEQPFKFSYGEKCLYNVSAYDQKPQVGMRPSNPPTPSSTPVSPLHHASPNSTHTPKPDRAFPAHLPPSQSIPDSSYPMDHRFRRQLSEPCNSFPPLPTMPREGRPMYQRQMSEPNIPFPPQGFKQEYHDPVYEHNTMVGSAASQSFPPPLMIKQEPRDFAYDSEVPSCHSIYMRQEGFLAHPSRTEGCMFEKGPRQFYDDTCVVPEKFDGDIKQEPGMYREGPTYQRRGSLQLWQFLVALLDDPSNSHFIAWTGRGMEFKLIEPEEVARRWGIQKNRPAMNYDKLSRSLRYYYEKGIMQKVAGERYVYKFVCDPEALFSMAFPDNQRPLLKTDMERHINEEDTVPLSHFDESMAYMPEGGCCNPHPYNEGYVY
Procedure, shortened: as §1

ERF = target: T8, ERF (Homo sapiens, UniProt P50548 1-548)
T8 sequence: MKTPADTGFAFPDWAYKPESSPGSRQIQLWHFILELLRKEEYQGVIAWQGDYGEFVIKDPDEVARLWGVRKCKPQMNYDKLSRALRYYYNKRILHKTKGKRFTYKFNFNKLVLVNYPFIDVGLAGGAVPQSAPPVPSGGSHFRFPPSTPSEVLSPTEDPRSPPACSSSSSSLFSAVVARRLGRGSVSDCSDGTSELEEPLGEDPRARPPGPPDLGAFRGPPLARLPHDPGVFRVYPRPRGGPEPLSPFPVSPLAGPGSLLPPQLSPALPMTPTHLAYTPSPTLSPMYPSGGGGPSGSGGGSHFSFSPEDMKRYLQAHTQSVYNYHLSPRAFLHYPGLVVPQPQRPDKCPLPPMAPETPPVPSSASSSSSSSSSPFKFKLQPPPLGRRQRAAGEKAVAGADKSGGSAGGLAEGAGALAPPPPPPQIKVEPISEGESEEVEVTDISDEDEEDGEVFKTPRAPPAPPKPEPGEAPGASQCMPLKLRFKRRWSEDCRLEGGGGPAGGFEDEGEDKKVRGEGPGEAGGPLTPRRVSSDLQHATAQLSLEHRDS
Procedure, shortened: as §1

ETV3L = target: T9, ETV3L (Homo sapiens, UniProt Q6ZN32 1-361)
T9 sequence: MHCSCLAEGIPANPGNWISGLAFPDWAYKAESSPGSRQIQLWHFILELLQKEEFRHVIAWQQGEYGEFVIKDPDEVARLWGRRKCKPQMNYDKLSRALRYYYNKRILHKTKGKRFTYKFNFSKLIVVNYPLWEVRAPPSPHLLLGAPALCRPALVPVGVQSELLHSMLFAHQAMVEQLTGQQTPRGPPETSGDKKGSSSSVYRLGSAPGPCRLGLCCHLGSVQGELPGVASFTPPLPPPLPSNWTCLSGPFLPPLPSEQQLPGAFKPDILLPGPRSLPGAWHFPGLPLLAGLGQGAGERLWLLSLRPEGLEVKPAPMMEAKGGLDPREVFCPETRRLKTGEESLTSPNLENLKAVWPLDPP
Procedure, shortened: as §1

ETS2 = target: T10, ETS2 (Homo sapiens, UniProt P15036 1-469)
T10 sequence: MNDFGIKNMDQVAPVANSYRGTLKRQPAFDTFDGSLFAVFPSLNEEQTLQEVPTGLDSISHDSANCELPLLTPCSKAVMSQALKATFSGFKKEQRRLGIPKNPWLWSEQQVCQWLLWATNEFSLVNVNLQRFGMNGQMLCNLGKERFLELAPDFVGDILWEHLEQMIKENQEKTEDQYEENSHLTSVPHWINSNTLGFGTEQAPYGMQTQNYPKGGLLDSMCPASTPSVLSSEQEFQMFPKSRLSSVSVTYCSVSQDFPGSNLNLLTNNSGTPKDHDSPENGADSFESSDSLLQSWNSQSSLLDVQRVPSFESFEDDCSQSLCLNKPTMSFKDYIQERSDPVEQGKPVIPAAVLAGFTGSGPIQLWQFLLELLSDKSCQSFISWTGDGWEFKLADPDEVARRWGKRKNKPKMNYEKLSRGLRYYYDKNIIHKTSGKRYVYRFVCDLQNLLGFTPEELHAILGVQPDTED
Procedure, shortened: as §1

SPDEF = target: T11, SPDEF (Homo sapiens, UniProt O95238 1-335)
T11 sequence: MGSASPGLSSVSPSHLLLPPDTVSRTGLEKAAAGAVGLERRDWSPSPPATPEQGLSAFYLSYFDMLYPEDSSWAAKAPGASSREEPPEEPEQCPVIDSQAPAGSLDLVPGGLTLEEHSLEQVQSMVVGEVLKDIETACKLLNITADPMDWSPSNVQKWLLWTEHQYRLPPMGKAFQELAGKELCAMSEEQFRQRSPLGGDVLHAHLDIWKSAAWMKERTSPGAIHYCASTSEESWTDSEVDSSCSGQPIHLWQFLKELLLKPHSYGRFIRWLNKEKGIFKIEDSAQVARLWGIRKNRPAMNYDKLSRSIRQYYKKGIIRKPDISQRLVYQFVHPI
Procedure, shortened: as §1

ETV3 = target: T12, ETV3 (Homo sapiens, UniProt P41162-2 1-143)
T12 sequence: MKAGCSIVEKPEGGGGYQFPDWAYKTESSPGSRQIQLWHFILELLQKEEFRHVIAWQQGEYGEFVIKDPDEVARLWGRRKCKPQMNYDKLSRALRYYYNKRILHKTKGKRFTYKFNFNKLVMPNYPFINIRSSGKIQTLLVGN
Procedure, shortened: as §1

ETV6 = ETV6 (Homo sapiens, UniProt P41212 1-452)
ETV6, sequence (P41212 whole entry): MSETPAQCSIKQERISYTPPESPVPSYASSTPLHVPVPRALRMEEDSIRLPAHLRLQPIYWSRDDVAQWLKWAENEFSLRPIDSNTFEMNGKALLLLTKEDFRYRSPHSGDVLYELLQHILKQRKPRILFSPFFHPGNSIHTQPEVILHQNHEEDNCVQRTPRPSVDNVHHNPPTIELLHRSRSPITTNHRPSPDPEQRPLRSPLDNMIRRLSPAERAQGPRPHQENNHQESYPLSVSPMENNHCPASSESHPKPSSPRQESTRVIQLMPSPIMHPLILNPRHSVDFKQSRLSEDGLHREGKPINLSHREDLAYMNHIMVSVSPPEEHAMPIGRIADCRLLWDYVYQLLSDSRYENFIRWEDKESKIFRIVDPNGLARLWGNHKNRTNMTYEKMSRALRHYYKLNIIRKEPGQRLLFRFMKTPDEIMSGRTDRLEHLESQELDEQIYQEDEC
Procedure, shortened: as §1

CTAGCG was tested, and the binding signal (ELK1) was 1.12 fold enrichment (6-mer frequency, TF over GST control), the binding signal (GABPA) was 1.32 fold enrichment (6-mer frequency, TF over GST control) and the binding signal (ERG) was 1.19 fold enrichment (6-mer frequency, TF over GST control). For the same sequence, the binding signal (ELF1) was 1.11 fold enrichment (6-mer frequency, TF over GST control), the binding signal (EHF) was 1.18 fold enrichment (6-mer frequency, TF over GST control) and the binding signal (SPIB) was 1.17 fold enrichment (6-mer frequency, TF over GST control). The binding signal (FEV) was 1.15 fold enrichment (6-mer frequency, TF over GST control), the binding signal (ETV5) was 1.22 fold enrichment (6-mer frequency, TF over GST control) and the binding signal (ELF4) was 1.1 fold enrichment (6-mer frequency, TF over GST control). For the same sequence, the binding signal (ELK4) was 1.16 fold enrichment (6-mer frequency, TF over GST control), the binding signal (ELF3) was 1.05 fold enrichment (6-mer frequency, TF over GST control) and the binding signal (ETV1) was 1.17 fold enrichment (6-mer frequency, TF over GST control). The binding signal (ERF) was 1.31 fold enrichment (6-mer frequency, TF over GST control), the binding signal (ETV3L) was 1.07 fold enrichment (6-mer frequency, TF over GST control) and the binding signal (ETS2) was 1.18 fold enrichment (6-mer frequency, TF over GST control). The binding signal (SPDEF) was 1.1 fold enrichment (6-mer frequency, TF over GST control), the binding signal (ETV3) was 1.15 fold enrichment (6-mer frequency, TF over GST control) and the binding signal (ETV6) was 1.08 fold enrichment (6-mer frequency, TF over GST control).
